# From PubChem BioAssay (EPA / NIEHS)
# Values joined by “and” are separate entries in the source; they are usually repeats but may differ in a detail not shown here. Equal values may be shown once. Inconclusive results are not listed. Active and inactive are the calls of the source. The calls were made as follows, unless noted: active = hit-call score of the fitted dose curve at least 0.9, where 1 is the maximum; inconclusive = response in the unintended direction; inactive = score below 0.9.
# What was measured:
# [1] = target: rat CYP2A2, Cyp2a2 (gene 24895) (UniProt P15149); test: NVS_ADME_rCYP2A2: NovaScreen (NVS) CYP450-related Enzyme Activity (ADME) Assay for rat CYP2A2 (AID 2283116)
# Summary of the method: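 Cell-free recombinant rat CYP2A2 activity with fluorogenic substrate, fluorescence read 0.2 h after dosing. Chemicals screened at 10 uM in duplicate, hits then run in concentration-response up to 20 uM; signal loss versus acetonitrile baseline.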
# [2] = target: human CYP4F12, CYP4F12 (gene 66002) (UniProt Q9HCS2); test: NVS_ADME_hCYP4F12: NovaScreen (NVS) CYP450-related Enzyme Activity (ADME) Assay for human CYP4F12 (AID 2283111)
# Summary of the method: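 Cell-free fluorescence assay of recombinant human CYP4F12 activity on a specific substrate, read 0.5 h after dosing. Primary screen in duplicate at 10 uM, then concentration series for actives; loss of signal fitted against acetonitrile negative control.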
# [3] = target: human AKT serine/threonine Kinase 1 (AKT1), AKT1 (gene 207) (UniProt P31749); test: NVS_ENZ_hAKT1: NovaScreen (NVS) Enzymatic Assay for human AKT serine/threonine Kinase 1 (AKT1) (AID 2283138)
# Sequence of human AKT serine/threonine Kinase 1 (AKT1), AKT1 (gene 207) (P31749 whole entry, looked up): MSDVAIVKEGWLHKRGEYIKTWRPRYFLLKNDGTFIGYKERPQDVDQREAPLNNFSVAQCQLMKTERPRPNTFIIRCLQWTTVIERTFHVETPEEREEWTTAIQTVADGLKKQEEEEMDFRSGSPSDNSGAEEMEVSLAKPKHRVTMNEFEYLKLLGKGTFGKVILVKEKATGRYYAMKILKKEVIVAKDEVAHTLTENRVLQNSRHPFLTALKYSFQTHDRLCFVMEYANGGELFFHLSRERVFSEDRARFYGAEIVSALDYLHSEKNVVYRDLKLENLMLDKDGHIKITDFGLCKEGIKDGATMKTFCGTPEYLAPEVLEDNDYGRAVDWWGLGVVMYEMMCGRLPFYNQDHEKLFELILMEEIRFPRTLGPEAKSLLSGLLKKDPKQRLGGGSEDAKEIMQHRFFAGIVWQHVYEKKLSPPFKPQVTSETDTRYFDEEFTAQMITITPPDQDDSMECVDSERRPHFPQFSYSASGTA
# Summary of the method: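 Recombinant human AKT1 with a specific substrate, product separated by electrophoretic mobility shift, read after 1 h. Compounds at 25 uM in duplicate, then concentration-response up to 50 uM for hits; inhibition relative to DMSO.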
# [4] = target: human Caspase 2 (CASP2), CASP2 (gene 835) (UniProt P42575); test: NVS_ENZ_hCASP2: NovaScreen (NVS) Enzymatic Assay for human Caspase 2 (CASP2) (AID 2283135)
# Sequence of human Caspase 2 (CASP2), CASP2 (gene 835) (P42575 whole entry, looked up): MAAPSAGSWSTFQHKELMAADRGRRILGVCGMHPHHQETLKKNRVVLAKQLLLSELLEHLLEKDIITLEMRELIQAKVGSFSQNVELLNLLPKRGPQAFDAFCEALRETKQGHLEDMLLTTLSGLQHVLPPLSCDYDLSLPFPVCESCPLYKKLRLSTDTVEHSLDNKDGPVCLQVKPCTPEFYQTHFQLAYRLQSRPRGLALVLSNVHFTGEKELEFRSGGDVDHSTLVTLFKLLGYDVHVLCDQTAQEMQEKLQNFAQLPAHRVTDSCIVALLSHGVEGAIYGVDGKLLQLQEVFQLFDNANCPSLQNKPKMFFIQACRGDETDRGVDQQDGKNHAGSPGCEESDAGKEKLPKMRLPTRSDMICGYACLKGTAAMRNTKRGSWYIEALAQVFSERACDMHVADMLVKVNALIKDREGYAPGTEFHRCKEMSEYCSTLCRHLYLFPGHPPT
# Summary of the method: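 E. coli-expressed enzyme in a cell-free protease assay, fluorescence read 1 h after dosing. Compounds at 25 uM in duplicate, with concentration-response up to 50 uM for hits; loss of signal against DMSO baseline.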
# [5] = target: human Acid Phosphatase 1 (ACP1), ACP1 (gene 52) (UniProt P24666); test: NVS_ENZ_hACP1: NovaScreen (NVS) Enzymatic Assay for human Acid Phosphatase 1 (ACP1) (AID 2283136)
# Sequence of human Acid Phosphatase 1 (ACP1), ACP1 (gene 52) (P24666 whole entry, looked up): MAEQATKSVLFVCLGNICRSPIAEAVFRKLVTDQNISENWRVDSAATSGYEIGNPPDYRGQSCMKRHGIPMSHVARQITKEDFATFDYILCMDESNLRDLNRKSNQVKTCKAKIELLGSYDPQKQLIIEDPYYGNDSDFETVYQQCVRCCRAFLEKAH
# Summary of the method: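 Recombinant enzyme expressed in Sf9 cells, tested cell-free; activity read by fluorescence with electrophoretic mobility shift separation of substrate and product, 1.5 h after dosing. Primary screen in duplicate at 25 uM, actives then run in concentration series; loss of signal versus DMSO.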
# [6] = target: human Aurora Kinase A - serine/threonine-protein Kinase 6 (AurA), AURKA (gene 6790) (UniProt O14965); test: NVS_ENZ_hAurA: NovaScreen (NVS) Enzymatic Assay for human Aurora Kinase A - serine/threonine-protein Kinase 6 (AurA) (AID 2283142)
# Sequence of human Aurora Kinase A - serine/threonine-protein Kinase 6 (AurA), AURKA (gene 6790) (O14965 whole entry, looked up): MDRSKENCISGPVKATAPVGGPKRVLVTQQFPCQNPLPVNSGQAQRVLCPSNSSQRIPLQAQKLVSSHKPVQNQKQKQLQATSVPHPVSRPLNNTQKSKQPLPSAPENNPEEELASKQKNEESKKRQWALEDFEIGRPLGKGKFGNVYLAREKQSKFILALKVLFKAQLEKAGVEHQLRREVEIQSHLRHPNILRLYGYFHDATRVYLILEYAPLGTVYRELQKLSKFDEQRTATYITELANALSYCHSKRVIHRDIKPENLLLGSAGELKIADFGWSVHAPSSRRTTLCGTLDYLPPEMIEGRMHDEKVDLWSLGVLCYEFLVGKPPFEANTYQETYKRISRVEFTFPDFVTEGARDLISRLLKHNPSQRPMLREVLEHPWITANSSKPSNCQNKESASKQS
# Summary of the method: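 Cell-free enzymatic assay with human Aurora A, 1 hour after dosing. Fluorescent substrate turnover detected after electrophoretic mobility shift separation of substrate and product. Screened at 25 uM, actives retested in concentration-response up to 50 uM.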
# [7] = target: Cytochrome P450 2C19 (Homo sapiens) (UniProt P33261); test: NVS_ADME_hCYP2C19: NovaScreen (NVS) CYP450-related Enzyme Activity (ADME) Assay for human CYP2C19 (AID 2283113);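 as to AC50: potency for inhibition seen as loss of fluorescent signal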
# Summary of the method: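 Recombinant insect-cell-expressed enzyme, fluorescent substrate, 1 h after chemical addition, fluorescence intensity. Baseline = acetonitrile vehicle; activity scored as signal loss. Primary HTS single concentration 10 uM, duplicate; actives retested in concentration series.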
# [8] = target: human Caspase 5 (CASP5), CASP5 (gene 838) (UniProt P51878); test: NVS_ENZ_hCASP5: NovaScreen (NVS) Enzymatic Assay for human Caspase 5 (CASP5) (AID 2283137)
# Sequence of human Caspase 5 (CASP5), CASP5 (gene 838) (P51878 whole entry, looked up): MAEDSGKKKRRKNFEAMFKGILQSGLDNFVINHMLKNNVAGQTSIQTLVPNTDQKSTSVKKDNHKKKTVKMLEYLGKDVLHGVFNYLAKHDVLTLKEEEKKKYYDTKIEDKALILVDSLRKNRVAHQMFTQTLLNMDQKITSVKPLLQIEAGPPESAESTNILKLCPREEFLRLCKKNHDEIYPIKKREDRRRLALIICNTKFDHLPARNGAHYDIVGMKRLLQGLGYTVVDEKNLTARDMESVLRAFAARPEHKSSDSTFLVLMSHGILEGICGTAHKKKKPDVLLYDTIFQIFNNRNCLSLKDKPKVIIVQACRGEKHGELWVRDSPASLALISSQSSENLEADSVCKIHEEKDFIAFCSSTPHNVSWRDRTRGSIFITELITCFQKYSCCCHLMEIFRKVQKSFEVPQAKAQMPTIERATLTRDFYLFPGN
# Summary of the method: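 Recombinant human caspase 5 expressed in E. coli, fluorogenic substrate, fluorescence read 2 h after dosing. Single-point 25 uM duplicate screen, then concentration-response to maximum 50 uM for actives; DMSO baseline.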
# [9] = target: human AMP-activated Protein Kinase, alpha 1 (AMPKa1), PRKAA1 (gene 5562) (UniProt Q13131); test: NVS_ENZ_hAMPKa1: NovaScreen (NVS) Enzymatic Assay for human AMP-activated Protein Kinase, alpha 1 (AMPKa1) (AID 2283130)
# Sequence of human AMP-activated Protein Kinase, alpha 1 (AMPKa1), PRKAA1 (gene 5562) (Q13131 whole entry, looked up): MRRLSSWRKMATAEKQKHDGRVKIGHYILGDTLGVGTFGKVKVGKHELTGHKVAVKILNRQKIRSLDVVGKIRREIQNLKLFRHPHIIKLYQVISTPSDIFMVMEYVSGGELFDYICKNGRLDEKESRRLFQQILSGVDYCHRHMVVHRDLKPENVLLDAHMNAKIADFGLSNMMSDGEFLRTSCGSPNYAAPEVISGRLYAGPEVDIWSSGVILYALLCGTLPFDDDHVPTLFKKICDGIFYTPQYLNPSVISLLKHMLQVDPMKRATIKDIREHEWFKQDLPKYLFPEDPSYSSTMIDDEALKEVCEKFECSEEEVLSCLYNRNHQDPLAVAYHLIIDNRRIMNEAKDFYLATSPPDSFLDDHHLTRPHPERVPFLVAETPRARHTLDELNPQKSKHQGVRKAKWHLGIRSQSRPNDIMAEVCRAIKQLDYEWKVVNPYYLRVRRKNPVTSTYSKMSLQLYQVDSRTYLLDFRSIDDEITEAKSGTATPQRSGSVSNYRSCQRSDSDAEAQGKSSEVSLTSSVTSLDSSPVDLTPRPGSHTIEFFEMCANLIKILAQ
# Summary of the method: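 Recombinant human AMPKα1 activity was measured cell-free by fluorescent substrate conversion with electrophoretic mobility-shift separation, 1 h after dosing. Duplicate single-point screening was at 25 uM; actives (≥30% inhibition) were retested in concentration-response up to 50 uM.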
# CDK2 (gene 1017) = CDK2 (gene 1017) (UniProt P24941); test: NVS_ENZ_hCDK2: NovaScreen (NVS) Enzymatic Assay for human Cyclin-Cependent Kinase 2 (CDK2) (AID 2283144)
# Summary of the method: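 Cell-free recombinant human CDK2 with fluorescent substrate, product separated by electrophoretic mobility shift; 1 hr read. Primary screen at 25 uM in duplicate, actives retested in concentration-response up to 50 uM; loss of signal versus DMSO.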
# Caspase-1 (Homo sapiens) = Caspase-1 (Homo sapiens) (UniProt P29466); test: NVS_ENZ_hCASP1: NovaScreen (NVS) Enzymatic Assay for human Caspase 1 (CASP1) (AID 2283132)
# Sequence of Caspase-1 (Homo sapiens) (P29466 whole entry, looked up): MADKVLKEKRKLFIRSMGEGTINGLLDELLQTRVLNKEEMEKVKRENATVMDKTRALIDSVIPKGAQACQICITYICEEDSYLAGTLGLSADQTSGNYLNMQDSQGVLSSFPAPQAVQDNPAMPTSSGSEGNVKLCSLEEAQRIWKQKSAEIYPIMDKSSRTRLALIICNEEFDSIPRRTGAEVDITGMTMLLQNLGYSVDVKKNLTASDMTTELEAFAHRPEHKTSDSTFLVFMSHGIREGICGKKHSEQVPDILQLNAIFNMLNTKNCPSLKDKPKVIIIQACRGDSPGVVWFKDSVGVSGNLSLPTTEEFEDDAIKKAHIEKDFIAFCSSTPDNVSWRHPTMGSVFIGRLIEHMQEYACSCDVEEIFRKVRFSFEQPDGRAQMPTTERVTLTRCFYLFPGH
# Summary of the method: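 Cell-free enzymatic assay with E. coli-expressed recombinant protein; fluorescence intensity read 1 hour after dosing. Single-concentration duplicate screen at 25 uM, then concentration-response up to 50 uM; activity fitted relative to DMSO, loss of signal meaning inhibition.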
# [10] = target: human Caspase 10 (CASP10), CASP10 (gene 843) (UniProt Q92851); test: NVS_ENZ_hCASP10: NovaScreen (NVS) Enzymatic Assay for human Caspase 10 (CASP10) (AID 2283133)
# Summary of the method: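 Recombinant human caspase-10 from E. coli, cell-free fluorogenic substrate assay read 1 h after dosing. Primary duplicate screen at 25 uM; hits (e.g. ≥30% inhibition) run singly in concentration-response up to 50 uM, normalised to DMSO.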
# [11] = target: human Beta-secretase (BACE), BACE1 (gene 23621) (UniProt P56817); test: NVS_ENZ_hBACE: NovaScreen (NVS) Enzymatic Assay for human Beta-secretase (BACE) (AID 2283140);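 also: hits are inhibitors that reduce fluorescent substrate signal versus DMSO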
# Sequence of human Beta-secretase (BACE), BACE1 (gene 23621) (P56817 whole entry, looked up): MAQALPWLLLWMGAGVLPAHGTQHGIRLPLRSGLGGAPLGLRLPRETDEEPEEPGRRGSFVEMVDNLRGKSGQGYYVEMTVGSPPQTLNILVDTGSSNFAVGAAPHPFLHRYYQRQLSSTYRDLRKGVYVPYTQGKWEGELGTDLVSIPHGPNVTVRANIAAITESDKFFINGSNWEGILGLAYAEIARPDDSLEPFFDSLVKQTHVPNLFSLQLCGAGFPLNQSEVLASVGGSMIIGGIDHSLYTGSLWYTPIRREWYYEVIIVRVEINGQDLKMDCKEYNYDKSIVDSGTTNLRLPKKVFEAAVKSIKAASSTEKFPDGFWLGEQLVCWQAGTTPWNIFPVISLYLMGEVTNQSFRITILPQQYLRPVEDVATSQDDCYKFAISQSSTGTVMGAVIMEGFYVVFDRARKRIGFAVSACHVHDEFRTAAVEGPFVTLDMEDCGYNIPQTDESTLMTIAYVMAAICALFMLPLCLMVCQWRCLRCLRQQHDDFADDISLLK
# Summary of the method: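 Cell-free assay of recombinant Sf9-expressed human BACE with fluorescent substrate, read by fluorescence intensity after 1 h. Primary screen in duplicate at 25 uM; actives then run in concentration series; loss of signal relative to DMSO.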
# [12] = target: human AKT serine/threonine Kinase 2 (AKT2), AKT2 (gene 208) (UniProt P31751); test: NVS_ENZ_hAKT2: NovaScreen (NVS) Enzymatic Assay for human AKT serine/threonine Kinase 2 (AKT2) (AID 2283141)
# Sequence of human AKT serine/threonine Kinase 2 (AKT2), AKT2 (gene 208) (P31751 whole entry, looked up): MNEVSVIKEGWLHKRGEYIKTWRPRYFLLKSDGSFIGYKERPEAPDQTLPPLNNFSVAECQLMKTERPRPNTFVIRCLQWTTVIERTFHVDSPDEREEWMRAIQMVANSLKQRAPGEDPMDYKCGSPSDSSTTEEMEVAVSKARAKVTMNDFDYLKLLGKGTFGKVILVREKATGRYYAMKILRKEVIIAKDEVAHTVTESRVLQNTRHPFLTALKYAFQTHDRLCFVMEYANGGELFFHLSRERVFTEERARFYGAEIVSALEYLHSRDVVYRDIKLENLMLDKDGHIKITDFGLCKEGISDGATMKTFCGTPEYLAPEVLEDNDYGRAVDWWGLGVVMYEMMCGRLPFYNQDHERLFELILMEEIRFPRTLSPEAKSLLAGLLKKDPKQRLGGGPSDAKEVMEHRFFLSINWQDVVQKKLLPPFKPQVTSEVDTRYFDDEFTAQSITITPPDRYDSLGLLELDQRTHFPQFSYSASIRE
# Summary of the method: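 Cell-free fluorescence/electrophoretic mobility shift readout of recombinant human AKT2 activity, 1 h after chemical dosing. Duplicate primary screen at 25 uM, then singleton concentration-response up to 50 uM; loss of signal versus DMSO baseline.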
# [13] = target: human Caspase 8 (CASP8), CASP8 (gene 841) (UniProt Q14790); test: NVS_ENZ_hCASP8: NovaScreen (NVS) Enzymatic Assay for human Caspase 8 (CASP8) (AID 2283146)
# Summary of the method: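 E. coli-expressed enzyme was used in a cell-free fluorogenic substrate assay read 1 h after dosing. Loss of signal was scored relative to DMSO, and the primary screen was run in duplicate at 25 uM.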
# [14] = target: rat CYP2A1, Cyp2a1 (gene 24894) (UniProt P11711); test: NVS_ADME_rCYP2A1: NovaScreen (NVS) CYP450-related Enzyme Activity (ADME) Assay for rat CYP2A1 (AID 2283114; active = hit-call score of the fitted dose curve at least 0.9, where 1 is the maximum; inactive = score below 0.9)
# Summary of the method: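 Recombinant rat CYP2A1, cell-free, fluorogenic substrate turnover read by fluorescence intensity 0.75 h after dosing. Primary screen at 10 uM in duplicate; actives rerun as concentration-response up to 20 uM; loss of signal versus acetonitrile control.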
# rat CYP3A1, gene 25642 = test: NVS_ADME_rCYP3A1: NovaScreen (NVS) CYP450-related Enzyme Activity (ADME) Assay for rat CYP3A1 (AID 2283126)
# Summary of the method: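 Cell-free recombinant CYP assay with fluorescent substrate, read 0.5 h after dosing. Screened at 10 uM in duplicate, hits at up to 20 uM in concentration-response; loss of signal versus acetonitrile baseline.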
# [15] = target: rat CYP2C11, Cyp2c11 (gene 29277) (UniProt P08683); test: NVS_ADME_rCYP2C11: NovaScreen (NVS) CYP450-related Enzyme Activity (ADME) Assay for rat CYP2C11 (AID 2283118)
# Sequence of rat CYP2C11, Cyp2c11 (gene 29277) (P08683 whole entry, looked up): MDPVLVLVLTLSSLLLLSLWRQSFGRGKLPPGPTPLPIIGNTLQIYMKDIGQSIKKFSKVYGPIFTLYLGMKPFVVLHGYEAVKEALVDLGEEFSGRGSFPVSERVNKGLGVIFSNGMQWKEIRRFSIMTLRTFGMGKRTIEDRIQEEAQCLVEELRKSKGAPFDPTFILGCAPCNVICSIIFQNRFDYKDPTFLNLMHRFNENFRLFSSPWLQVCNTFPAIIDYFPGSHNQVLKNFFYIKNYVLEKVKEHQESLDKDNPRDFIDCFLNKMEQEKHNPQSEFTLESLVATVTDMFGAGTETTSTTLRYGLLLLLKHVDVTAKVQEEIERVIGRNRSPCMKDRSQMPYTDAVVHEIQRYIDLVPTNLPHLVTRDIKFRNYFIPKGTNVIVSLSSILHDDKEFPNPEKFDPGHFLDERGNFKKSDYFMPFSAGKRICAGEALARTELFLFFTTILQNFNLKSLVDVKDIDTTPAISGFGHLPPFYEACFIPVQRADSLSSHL
# Summary of the method: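 Cell-free recombinant rat enzyme with fluorescent substrate; readout 0.33 h after dosing, loss of signal versus acetonitrile control. Initial duplicate single-point at 10 uM; actives rerun in concentration series.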
# [16] = target: rat CYP2C13, Cyp2c13 (gene 171521) (UniProt P20814); test: NVS_ADME_rCYP2C13: NovaScreen (NVS) CYP450-related Enzyme Activity (ADME) Assay for rat CYP2C13 (AID 2283121)
# Summary of the method: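 Recombinant rat CYP2C13 with fluorogenic substrate, 0.75 h cell-free incubation; primary screen in duplicate at 10 uM, actives followed in concentration series. Fluorescence loss relative to acetonitrile control indicates inhibition.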
# [17] = target: rat CYP1A2, Cyp1a2 (gene 24297) (UniProt P04799); test: NVS_ADME_rCYP1A2: NovaScreen (NVS) CYP450-related Enzyme Activity (ADME) Assay for rat CYP1A2 (AID 2283115)
# Sequence of rat CYP1A2, Cyp1a2 (gene 24297) (P04799 whole entry, looked up): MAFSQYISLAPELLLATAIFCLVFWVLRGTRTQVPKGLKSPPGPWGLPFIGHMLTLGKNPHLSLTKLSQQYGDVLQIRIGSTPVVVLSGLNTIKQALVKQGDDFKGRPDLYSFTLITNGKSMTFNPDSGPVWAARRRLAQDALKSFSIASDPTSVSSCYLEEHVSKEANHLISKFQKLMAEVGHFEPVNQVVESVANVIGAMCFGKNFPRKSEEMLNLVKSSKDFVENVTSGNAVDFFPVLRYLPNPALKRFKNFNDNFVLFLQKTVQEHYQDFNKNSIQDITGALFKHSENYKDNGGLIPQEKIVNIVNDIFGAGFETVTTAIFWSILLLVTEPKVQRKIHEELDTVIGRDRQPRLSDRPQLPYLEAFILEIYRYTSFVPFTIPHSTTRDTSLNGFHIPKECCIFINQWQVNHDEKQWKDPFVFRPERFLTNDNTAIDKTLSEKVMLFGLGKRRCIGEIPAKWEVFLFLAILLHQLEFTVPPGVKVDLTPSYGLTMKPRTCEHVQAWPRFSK
# Summary of the method: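 Cell-free recombinant rat enzyme with fluorogenic substrate, read by fluorescence intensity 1 hour after dosing. Loss of signal versus acetonitrile negative control; primary screen at 10 uM in duplicate, actives followed in concentration series.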
smiles,measurement,setting,value
O=C(O)COc1ccc(Cl)cc1,outcome,[1],inactive
Oc1cc(Cl)c(Cl)cc1Cl,AC50,[2],0.605 µM (active)
same,outcome,[3],inactive
Clc1cccc(Cl)c1Cl,outcome,[4],inactive
same,outcome,[5],inactive
same,outcome,[6],inactive
OC(Cc1ccccc1Cl)(Cn1[nH]cnc1=S)C1(Cl)CC1 (stereo not given),AC50,[7],0.689 µM (active)
O=c1oc2ccccc2c(O)c1C(CC(O)c1ccc(-c2ccc(Br)cc2)cc1)c1ccccc1 (stereo not given),AC50,[8],9.45 µM (active)
N#Cc1cccnc1,outcome,[9],inactive
same,outcome,[5],inactive
same,outcome,[6],inactive
same,outcome,CDK2 (gene 1017),inactive
Cc1cc(C(C)(C)c2ccc(O)c(C)c2)ccc1O,AC50,[7],1.04 µM (active)
CC(C)O.CC(C)O.OCCN(CCO)CCO.OCCN(CCO)CCO.[Ti],AC50,[9],1.5 µM (active)
same,AC50,Caspase-1 (Homo sapiens),1.37 µM (active)
same,AC50,[10],8.59 µM (active)
same,AC50,[4],3.12 µM (active)
same,AC50,[8],1.81 µM (active)
same,AC50,[3],0.00319 µM (active)
same,AC50,[11],7.67 µM (active)
same,AC50,[12],3.46 µM (active)
same,AC50,[6],4.96 µM (active)
same,AC50,CDK2 (gene 1017),0.003 µM (active)
same,AC50,[13],1.13 µM (active)
O=C(Cc1ccccc1)OCCc1ccccc1,AC50,[11],25 µM (active)
Nc1c(Oc2ccccc2)cc(O)c2c1C(=O)c1ccccc1C2=O,AC50,[8],0.133 µM (active)
same,AC50,[11],5.73 µM (active)
COc1ccccc1N,outcome,[3],inactive
same,outcome,[12],inactive
O=C(O)C1(c2ccc3c(c2)OC[C@H](Cc2ccc(-c4ccccc4)cc2)[C@H]3O)CCCC1,outcome,[9],inactive
COC(=O)Nc1cccc(OC(=O)Nc2cccc(C)c2)c1,AC50,[14],3.46 µM (active)
same,AC50,"rat CYP3A1, gene 25642",11.4 µM (active)
Nc1ccc(N)cc1,AC50,[8],5.42 µM (active)
same,AC50,[11],15.1 µM (active)
CCCCCCCCCCCCc1cccc(S(=O)(=O)O)c1,outcome,[9],inactive
same,outcome,[5],inactive
same,AC50,[3],35 µM (active)
same,AC50,[11],0.428 µM (active)
same,AC50,[6],16.1 µM (active)
CC(C=O)Cc1ccc2c(c1)OCO2 (stereo not given),AC50,[7],5 µM (active)
CCCCCCCCCCCCOS(=O)(=O)O,outcome,[9],inactive
same,AC50,[6],28.5 µM (active)
[Cl][Sn]([c]1ccccc1)([c]1ccccc1)[c]1ccccc1,AC50,[7],1.25 µM (active)
CCOC(=O)CCN(SN(C)C(=O)Oc1cccc2c1OC(C)(C)C2)C(C)C,AC50,[7],3.01 µM (active)
BrCCCCBr,outcome,[11],inactive
O=[N+]([O-])c1ccc(Nc2ccccc2)cc1,AC50,[7],5 µM (active)
CCOP(=O)(OCC)OC(=CCl)c1ccc(Cl)cc1Cl,AC50,[7],1.45 µM (active)
CC1(C)[C@H](C(=O)O[C@H](C#N)c2cccc(Oc3ccccc3)c2)[C@@H]1/C=C(\Cl)C(F)(F)F,AC50,[7],848 nM (active) and 3.32 µM (active)
same,outcome,[15],inactive
same,outcome,[16],inactive
same,outcome,"rat CYP3A1, gene 25642",inactive
CC(C)(c1ccccc1)c1cc(-n2nc3ccccc3n2)c(O)c(C(C)(C)c2ccccc2)c1,outcome,[17],inactive
O=C(N[C@H]1CN2CCC1CC2)c1ccc2c(c1)OCCO2,outcome,[9],inactive
same,outcome,[4],inactive
same,outcome,[11],inactive
same,outcome,[6],inactive
CCOC(=O)C(SP(=S)(OC)OC)c1ccccc1 (stereo not given),AC50,[7],5 µM (active)
CN(C)C(=S)S,outcome,[7],inactive
same,outcome,[11],inactive
CNC(=O)CSP(=O)(OC)OC,AC50,[7],2.11 µM (active)
